# NPSR antagonist – qHTS Assay for Antagonists of the Neuropeptide S Receptor: cAMP Signal Transduction; Q6W5P4; CHO-NPSR cells, cAMP TR-FRET, antagonist mode; Potency, µM (top dose mostly 38.3 µM), without a hit: top-dose activity change, negative = inhibition, usual class: inhibitors; actives 1% (n = 220,000); further: nearly all actives have a fitted effect of over 50% in size
# HPGD block – qHTS Assay for Inhibitors of HPGD (15-Hydroxyprostaglandin Dehydrogenase); 15-hydroxyprostaglandin dehydrogenase [NAD(+)] (Homo sapiens), P15428; purified HPGD, NADH fluorescence kinetic, PGE2 substrate; Potency, µM, inactives show at the highest dose activity change, negative = inhibition, actives largely listed as inhibitors; actives 4.3% (n = 150,000); active means well fitted inhibition curve with a large enough effect, not every such curve was filed as active; inconclusive means small, poorly fitted or top-dose-only effect, or another doubt; inactive means no such curve, though single readings can be large or run the other way
# Target sequence (P15428 whole entry, looked up): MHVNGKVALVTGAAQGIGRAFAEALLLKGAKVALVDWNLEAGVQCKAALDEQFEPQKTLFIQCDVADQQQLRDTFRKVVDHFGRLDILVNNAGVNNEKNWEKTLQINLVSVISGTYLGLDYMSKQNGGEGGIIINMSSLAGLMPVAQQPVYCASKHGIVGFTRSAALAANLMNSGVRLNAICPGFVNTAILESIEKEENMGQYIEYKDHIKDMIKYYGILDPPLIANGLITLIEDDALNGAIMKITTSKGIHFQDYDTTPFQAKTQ
#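 NADH formation kinetics: reaction with 30 uM PGE2 and 1 mM NAD+ (final), 20 nM enzyme, Tris-HCl pH 8 with Tween 20, after 15 min compound preincubation at room temperature. Fluorescence change, last versus first of five reads.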
# Tau FP inhib – qHTS for Inhibitors of Tau Fibril Formation, Fluorescence Polarization; Potency, µM (highest dose often 57.7 µM), for inactives: at the top dose activity, negative = inhibition, usual class: inhibitors; actives 0.39% (n = 280,000); Microtubule-associated protein tau (Homo sapiens), P10636; K18 P301L tau heparin fibrillization, Alexa594 FP, 6 h; further: nearly all actives have a fitted effect of over 55% in size
# Target sequence (P10636 561-689 P618L limits assumed): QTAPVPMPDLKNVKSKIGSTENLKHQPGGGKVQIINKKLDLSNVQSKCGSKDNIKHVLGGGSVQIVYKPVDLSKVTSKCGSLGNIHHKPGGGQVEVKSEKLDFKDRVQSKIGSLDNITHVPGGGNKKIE
#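 Human K18 P301L fragment (15 uM unlabeled plus 0.24 uM Alexa 594-labeled) in 100 mM sodium acetate pH 7 with compound, aggregation induced by 20 uM heparin for 6 hr at 37 C. ThT (30 uM) added for 1 hr, then Alexa 594 FP read.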
# ALDH1A1 inh – qHTS Assay for Inhibitors of Aldehyde Dehydrogenase 1 (ALDH1A1); Aldehyde dehydrogenase 1A1 (Homo sapiens), P00352; actives 7.3% (n = 220,000); Potency, µM (doses to about 75.3 µM), for the others: at the highest dose activity, negative = inhibition, hits mostly inhibitors; Purified ALDH1A1, NADH fluorescence, propionaldehyde substrate; AID 1030, 2008; active means well fitted inhibition curve with a large enough effect, not every such curve was filed as active; inconclusive means small, poorly fitted or top-dose-only effect, or another doubt; inactive means no such curve, though single readings can be large or run the other way;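 further: plate controls were no enzyme wells and a reference inhibitor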
# Tau fibril ThT – qHTS for Inhibitors of Tau Fibril Formation, Thioflavin T Binding; Microtubule-associated protein tau (Homo sapiens), P10636; recombinant tau K18 P301L, heparin-induced fibrillization, ThT fluorescence; Potency, µM (titrated, usually from 57.4 µM), for the others: top-dose activity, negative = inhibition, hits mostly inhibitors; actives 2.1% (n = 270,000); AID 1460, 2008; further: nearly all actives have a fitted effect of over 55% in size
#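 Aggregation was driven by heparin (20 uM final) acting on recombinant tau […] bearing P301L in 100 mM sodium acetate pH 7; fibrils were detected with Thioflavin T.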
# Tau fluor counter – Counterscreen qHTS for Inhibitors of Tau Fibril Formation, Fluorescence Polarization; Potency, µM (doses to about 57.7 µM), inactives show at the top dose activity change, negative = decrease; actives 0.93% (n = 280,000); tau K18 P301L (four-repeat tau fragment) Alexa594 fluorescence, heparin fibrillization; AID 1463, 2008; further: nearly all actives have a fitted effect of over 55% in size
#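 Human K18 P301L tau (15 uM unlabeled plus 0.24 uM Alexa 594-labeled, final) in 100 mM sodium acetate pH 7 was mixed with compound and 20 uM heparin and incubated 6 hr at 37 C.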
# Active calls of the source: *; u = inconclusive; x = no result shown; [ ] = remark or other dose. An excerpt weighted towards active compounds, which were near 9.5% of everything screened. Unless noted, the call rests on the fitted dose curve; in most records, active means well fitted curve in the direction sought with a large enough effect; inconclusive means small, poorly fitted or top-dose-only effect, or another doubt; inactive means no such curve, though single readings can be large; an effect the other way counts as inactive or inconclusive. Unless noted, on the % scale 0 is the no-effect control and ±100 the full control effect; potency means the concentration at half of the fitted maximal effect.
SMILES,NPSR antagonist,HPGD block,Tau FP inhib,ALDH1A1 inh,Tau fibril ThT,Tau fluor counter
CCc1noc(-c2ccc(N3CCC(C)CC3)c([N+](=O)[O-])c2)n1,x,x,-8%,x,0%,-24%
CC(C)(C)c1cc(-c2csc(Nc3ccccc3)[n+]2Cc2ccc(C(=O)O)cc2)cc(C(C)(C)C)c1O,13µM*,x,-5%,x,u,u
COc1cc(Cl)cc(C2NC(=O)NC(C)=C2C(C)=O)c1OCC(=O)O (stereo unspecified),-3%[46.1 µM],-9%,0%,2.2µM*,-2%,-6%
Cc1cccc(-n2c(C)cc(C(=O)NC3CCCCC3)c2C)c1,-48%,0.71µM*,3%,1%,4%,0%
CN(C)c1ccc(/C=C/C=C2/SC(=S)N(c3ccccc3)C2=O)cc1,u,-5%,-6%,u,2.5µM*,0.71µM*[fluorescent]
Cn1c(=O)c2c(nc(N3CCOCC3)n2Cc2ccccc2)n(C)c1=O,x,x,-7%,x,-7%,-5%
CCOc1ccc(NC(=O)N(Cc2cn(CC)c3ccccc23)C2CCCCCC2)cc1,x,x,4%,x,u,-21%
O=c1c(N2CCN(c3ccccc3)CC2)csc2ccc(Cl)cc12,x,x,-13%,x,13µM*,u
O=C(O)c1ccc(N/N=C/c2ccnc3ccccc23)cc1,-37%,x,6%,x,5µM*,u
COc1ccc(C(=O)Nc2cc(Cl)ccc2OC(=O)c2ccc(OC)cc2)cc1,-12%[46.1 µM],-8%,-3%,1µM*,-9%,-15%
N#C/C(=C(/O)CSc1nnc(Cc2cccs2)n1C1CCCCC1)c1nc2ccccc2[nH]1,-13%[46.1 µM],-18%,12%,u,u,-20%
COc1ccc(CNC(=S)Nc2cc(C)cc(C)c2)cc1,-12%[46.1 µM],-10%,-17%,1%,-4%,-23%
CC(=O)Nc1cccc(C(=O)NCc2ccc3c(c2)CCN3C(=O)c2ccc(F)cc2)c1,x,x,-5%,x,6%,-6%
CC#CC(=O)N1CCC(CCc2ccccc2)(C(=O)OCC)CC1,-2%,x,-11%,5%,4%,8%
COc1ccc(/C=C2\CCCC(C(=O)C(F)(F)F)=C2O)cc1OC,-25%,x,u,0.13µM*,16µM*,-17%
N#C/C(=C\c1coc2ccc(O)cc2c1=O)C(=O)Nc1nc2ccccc2s1,-48%,x,u,x,18µM*,28µM*[quencher]
CC1CCc2nc(NC(=O)CN3CCN(c4ccccc4)CC3)sc2C1 (stereo unspecified),-15%[46.1 µM],-1%,12%,u,-12%,-17%
COc1cccc(C(CC(=O)Nc2cccc3ccccc23)NC(=O)c2ccccc2)c1 (stereo unspecified),0%[46.1 µM],-25%,u,6%,-1%,-13%
CCNC(=S)N1CCN(C(c2ccccc2)c2ccccc2)CC1,-22%[46.1 µM],-13%,u,3.2µM*,-17%,u
COc1ccc(NC(=O)c2oc3ccccc3c2NC(=O)c2cc(C)cc(C)c2)c(OC)c1,x,x,-7%,x,3%,u
Cc1ccc(S(=O)(=O)c2nc(Nc3nccs3)sc2Cl)cc1,-10%[46.1 µM],-20%,2%,5%,u,16µM*[quencher]
CCCCNC(=S)Nc1cc([N+](=O)[O-])ccc1C,7%,14µM*,2%,0%,3%,2%
Cc1ccc(CNC(=O)c2nc(-c3ccc(Cl)cc3)n3c2CCCCC3)cc1,x,x,9%,x,-10%,0%
O=C(NCc1ccccc1Cl)c1ccc2c(c1)SC1=NS(=O)(=O)CCN12,7%,x,2%,4.5µM*,2%,4%
Cn1nc(-c2ccc(C(=O)O)cc2)c2ccccc2c1=O,1%[46.1 µM],7.9µM*,3%,6%,-8%,-4%
SMILES,NPSR antagonist,HPGD block,Tau FP inhib,ALDH1A1 inh,Tau fibril ThT,Tau fluor counter
COc1cc(C2N(c3ccccn3)C(=O)C3CCCN32)cc(OC)c1OC (stereo unspecified),-8%[46.1 µM],x,-7%,22µM*,-23%,-13%
O=c1c2c3c(sc2n(CCN2CCCCC2)c(=O)n1Cc1ccco1)CCCCC3,u,-16%,-1%,5.6µM*,-15%,-13%
COC(=O)N1C2CC3(C)CC(=O)CC1(C)C3c1ccccc12 (stereo unspecified),x,-4%,-1%[11.6 µM],10%[13.5 µM],-5%[11.5 µM],-15%[11.6 µM]
CCCc1nnc(NC(=O)c2nc(S(=O)(=O)Cc3ccc(C)cc3)ncc2Cl)s1,x,x,u,x,u,-20%
O=C1N=c2ccc(Br)cc2=C1c1sc(=S)n(NS(=O)(=O)c2ccccc2)c1O,-44%,x,u,u,11µM*,14µM*[quencher]
COc1ccccc1Nc1nc(Cl)c(C=O)s1,-26%,x,10%,18µM*,u,-29%
NNC(=O)c1ccc(CSc2nc3ccccc3[nH]2)cc1,-15%,x,0%,10µM*,u,-8%
Nc1ccccc1C(=O)CC(N)C(=O)O (stereo unspecified),x,-2%,-7%,-10%,u,-2%
O=C1CCC=C1C(O)c1ccccc1 (stereo unspecified),x,-13%,0%,1%,-7%,-5%
CC(Nc1cc(N2CCCC2)ccc1[N+](=O)[O-])c1ccccc1 (stereo unspecified),-22%[46.1 µM],-26%,u,u,u,-17%
COc1ccccc1-c1n[nH]c(=S)n1-c1ccccc1,11%[46.1 µM],32µM*,-1%,u,-8%,0%
COC(=O)c1ccc(NC(=O)CC2C(=O)N(c3ccc(C)cc3)C(=O)N2Cc2ccc(OC)cc2)cc1 (stereo unspecified),x,x,-13%,x,u,u
CCN(c1ccccc1)c1nnc(NC(=O)Nc2ccc(C)cc2)s1,x,x,7%,x,u,-12%
Cc1ccc2c(=O)c(C(=O)c3cccc(Cl)c3)cn(CC(=O)Nc3ccc4c(c3)OCCO4)c2n1,x,x,-2%,x,-7%,u

# High-throughput results as filed in PubChem BioAssay.
